Screening results: PubChem BioAssay, several laboratories
Hits are enriched below; roughly 32% of the tested compounds scored in any of these assays.
CYP2C9 activ: increases human cytochrome P450 2C9 activity; 1.4% of 96,000 active; activation factor at 5 µM; P11712; recombinant CYP2C9, luciferin-H conversion, luminescence; stronger effect = higher value; factor 1 = untreated enzyme, 0 = blocked;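 active means activation factor of 2 or more for CYP2C9 at a 5 µM dose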;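 further: 0 = sulfaphenazole-blocked wells and 1 = vehicle-only wells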
Target sequence (P11712 whole entry, looked up): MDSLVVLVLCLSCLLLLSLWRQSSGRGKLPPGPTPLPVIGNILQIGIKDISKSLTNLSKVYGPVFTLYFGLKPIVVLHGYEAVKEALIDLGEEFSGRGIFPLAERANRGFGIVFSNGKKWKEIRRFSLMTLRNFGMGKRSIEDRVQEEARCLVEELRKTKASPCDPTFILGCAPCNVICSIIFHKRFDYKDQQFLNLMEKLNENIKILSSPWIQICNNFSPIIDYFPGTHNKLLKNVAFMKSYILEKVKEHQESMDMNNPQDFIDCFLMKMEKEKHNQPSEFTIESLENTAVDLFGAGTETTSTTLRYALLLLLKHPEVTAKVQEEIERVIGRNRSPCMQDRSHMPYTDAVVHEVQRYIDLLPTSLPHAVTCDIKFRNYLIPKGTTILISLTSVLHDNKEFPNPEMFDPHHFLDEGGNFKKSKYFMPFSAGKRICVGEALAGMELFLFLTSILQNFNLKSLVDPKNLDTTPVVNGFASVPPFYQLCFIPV
PostGolgi ctrl: yeast control strain growth, post-Golgi counter-screen | 5% of 98,000 active | AID 738 | inhibition, % at 10 µM | efflux-deficient yeast background strain, growth absorbance A615, 16 h
CYP2C9 inhib: inhibitors of human CYP2C9; P11712; CYP2C9 Supersomes, luciferin-H conversion, luminescence; inhibition, % at 5 µM; 20% of 96,000 active; AID 777;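 active means blocking of liver enzyme CYP2C9 beyond about 50% at 5 µM, limit read from the data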
CYP2C19 act: activators of human cytochrome P450 2C19. P33261. recombinant CYP2C19, luciferin-H EGE luminescence; stronger effect = higher value; 0 = fully inhibited enzyme, 1 = untreated enzyme. activation factor at 5 µM. 96,000 tested, under 10 active;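 active means activation factor of at least 2 at 5 µM in the primary screen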;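 further: 0 = wells with 2.5 mM tranylcypromine and 1 = vehicle-only wells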
PostGolgi yeast: growth inhibition of a yeast mutant, post-Golgi transport screen; inhibition, % at 10 µM; post-Golgi transport phenotypic cell assay; AID 739; 0.9% of 98,000 active;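 further: yeast cells grown in 1536-well plates; yeast grown about 18 h at 30C before absorbance read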
CYP2C19 inh: blocks human cytochrome P450 2C19. inhibition, % at 5 µM. CYP2C19 Supersomes, luciferin-H EGE luminescence, 30 min. 21% of 96,000 active;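 active means CYP2C19 inhibition above a set limit at 5 µM in the primary screen, cut at about 50% in these data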;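 further: plate controls were negative control wells for no effect and 2.5 mM tranylcypromine positive control for full effect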
Numbers without * were called inactive; i = inactive; · = no result given. Unless noted, no stated cut-off is given here; in the data, active means inhibition above about 30%; inactive means the rest.

SMILES | CYP2C9 activ | PostGolgi ctrl | CYP2C9 inhib | CYP2C19 act | PostGolgi yeast | CYP2C19 inh
Cc1cccc(N2CCN(C(=O)c3ccc(N4CCCC4=O)cc3)CC2)c1C | 0.3 | 4 | 70* | 0.5 | 13 | 52*
O=C(OCn1ncc(Cl)c(Cl)c1=O)c1cccc(C(F)(F)F)c1 | 1.8 | 42* | -80 | 0.3 | 106* | 66*
COc1ccc2c(c1)c1nnc(SCC(=O)N3C(C)CCCC3C)nc1n2C (centres undefined) | 0.3 | 11 | 66* | 0.5 | 0 | 49
CCn1c(CNc2ccc(F)cc2)nnc1SCC(=O)OC1CCCCC1 | 0.5 | 9 | 51* | 0.7 | 0 | 32
c1csc(-c2noc(COc3ccc4c(c3)CCCC4)n2)c1 | 0.9 | 9 | 12 | 0.9 | -7 | 10
Cc1nonc1NC(=O)CSc1nnc(-c2ccoc2C)n1CC(C)C | 0.9 | 5 | 14 | 0.2 | -3 | 76*
Cc1[nH]nc(N2CCCCCC2)c1[N+](=O)[O-] | 0.8 | 13 | 22 | 0.5 | 10 | 48
CCOc1ccc(C(=O)N/N=C(\c2ccccc2)c2ccccn2)cc1 | 1.1 | 2 | -13 | 0.7 | -2 | 26
COC(=O)C1=C(C)N(CC2CCCO2)C(=O)C1 (centres undefined) | 0.8 | 4 | 24 | 0.8 | -10 | 17
COC(=O)c1ccccc1NC(=O)c1c(O)c2cccc3c2n(c1=O)CCC3 | 0.9 | · | 9 | 1 | · | 5
Brc1cccc(-c2nc(-c3ccncc3)no2)c1 | 0.5 | 43* | 52* | 0 | 13 | 97*
Cc1onc(-c2ccccc2)c1C(=O)Nc1ccon1 | 1.1 | 1 | -6 | 0.9 | 3 | 10
OCCCCNCc1ccc(OCc2ccc(Cl)cc2)cc1 | 1.1 | 25 | -13 | 1 | 1 | -4
O=C1NCC(c2ccccc2)C1C(=O)N/N=C\c1ccc(-c2ccc(Cl)c(Cl)c2)o1 (centres undefined) | 0.3 | 4 | 67* | 0.7 | 3 | 26
COc1ccc(-c2cc3nc(C)cc(NCCO)n3n2)cc1 | 0.8 | 7 | 19 | 1 | -6 | -2
COC(=O)COc1ccc(S(=O)(=O)N2CCN(c3ccc(F)cc3)CC2)cc1 | 0.5 | 0 | 46 | 0.8 | -4 | 24
COc1nc2c(C)cccc2cc1-c1noc(-c2ccncc2)n1 | 0.5 | · | 50 | 0.4 | · | 63*
CCC(CC)c1nnc(NC(=O)CCCN2C(=O)c3ccccc3C2=O)s1 | 0.3 | 10 | 72* | 0.6 | -3 | 41
CCOc1ccccc1C1CC(=O)Nc2cc3c(cc21)OCO3 (centres undefined) | 0.3 | 15 | 66* | 0 | 4 | 98*
CCOC(=O)CN1C(=O)C(Sc2n[nH]c(-c3cccc(C)c3)n2)CCc2ccccc21 (centres undefined) | 0.2 | 18 | 85* | 0.4 | 2 | 57*
Cc1cc(C)nc(-n2nc(C)cc2NC(=O)CN2CCCC(C)C2)n1 (centres undefined) | 0.5 | 10 | 48 | 0.6 | 2 | 36
COc1ccccc1NS(=O)(=O)c1cccs1 | 2.2* | 12 | -117 | 0.2 | 2 | 81*
COC(=O)c1sc2ccccc2c1N | 1 | 10 | 5 | 0.9 | -1 | 14
O=C(NC1CCCc2ccccc21)C1CCC(CNc2c(N3CCOCC3)c(=O)c2=O)CC1 (centres undefined) | 1.1 | 5 | -5 | 1.2 | 0 | -18
O=c1oc2cc(O)ccc2c2c1CCCC2 | 2.6* | 10 | -164 | 0.8 | -6 | 20
SMILES | CYP2C9 activ | PostGolgi ctrl | CYP2C9 inhib | CYP2C19 act | PostGolgi yeast | CYP2C19 inh
CCOc1cc(C(=O)OCC(=O)Nc2cc(C)on2)cc(OCC)c1OCC | 1 | 1 | 1 | 1 | -11 | 3
CCOC(=O)c1c(NC(=O)c2ccc(Br)o2)sc(C)c1CC | 0.7 | -1 | 33 | 0.6 | -6 | 39
CCc1ccc(C(=O)COC(=O)c2cnccn2)cc1 | 1.2 | 8 | -22 | 1.2 | -9 | -16
COc1ccc(OC)c(CCNC(=O)CS(=O)(=O)Cc2nc(-c3ccccc3C)oc2C)c1 | 0.5 | 37* | 50 | 0.3 | 6 | 66*
Cc1ccc2occ(CN3CCN(c4ccccc4)CC3)c(=O)c2c1 | 0.8 | 19 | 21 | 0.2 | -4 | 82*
CCN1c2cccc3cccc(c23)S1(=O)=O | 6.2* | -5 | i | 0.2 | -11 | 78*
O=C(CCNS(=O)(=O)c1ccc(Br)s1)N1CCCCC1 | 1.7 | 1 | -66 | 0.3 | -14 | 68*
O=C1/C(=C/c2cccnc2)Oc2cc(OS(=O)(=O)c3ccc(Cl)cc3)ccc21 | 0.5 | 8 | 50* | 0.7 | -6 | 26
O=C(CCc1ccccc1)Nc1ccc2c(c1)OCCO2 | 0.8 | -3 | 20 | 1 | 9 | 5
Cc1ccc2cc(CN(CC3CCCO3)S(=O)(=O)c3cccc4nsnc34)c(=O)[nH]c2c1 (centres undefined) | 0 | 0 | 100* | 0.4 | -3 | 57*
C=CCn1c(C)cc(C(=O)CSc2ccc(NC(C)=O)cc2)c1C | 1 | 18 | -3 | 0.1 | -8 | 91*
N#Cc1ccc(CSc2nnc(NC(=O)CN3C(=O)C4CC=CCC4C3=O)s2)cc1 (centres undefined) | 0.8 | -1 | 20 | 0.9 | 4 | 13
Cc1ccc(S(=O)(=O)N2CCCCC2C(=O)N2CCN(Cc3ccccc3)CC2)cc1 (centres undefined) | 2.9* | -2 | -195 | 0.2 | 14 | 85*
CCc1nnc(NC(=O)C2Cc3ccccc3CN2S(=O)(=O)c2c(C)c(C)cc(C)c2C)s1 (centres undefined) | 0.4 | 10 | 61* | 0.6 | -7 | 37
CCCn1c(SCC(=O)Nc2ccc(OC)cc2)nnc1-c1ccncc1 | 0.7 | -1 | 32 | 0.8 | 7 | 24
COc1ccc(CNC(=O)Cn2nc(C(F)(F)F)c3c2CCC3)cc1 | 3* | 18 | -203 | 0.8 | -8 | 18
O=S(=O)(N/N=C/c1ccc(Cl)cc1)c1ccc(Cc2ncc(C(F)(F)F)cc2Cl)s1 | 0.1 | 5 | 92* | 1 | -9 | -4
O=S(=O)(c1ccccc1Cl)N1CCC(O)(c2ccc3c(c2)OCO3)CC1 | 1.5 | 13 | -54 | 0 | -4 | 97*
COc1ccccc1/C=N/Nc1nccnc1Cl | 0.5 | 5 | 47 | 0.5 | 0 | 51*
Clc1ccc(CSc2snnc2-c2ccccc2)c(Cl)c1 | 0.9 | 6 | 14 | 0.8 | -3 | 21
O=c1c(/C=N/Nc2ccccc2)c(Sc2nnnn2-c2ccccc2)nc2ccccn12 | 0.3 | 19 | 72* | 0.5 | 2 | 46
COC(=O)c1c(-c2cccc(C)c2)csc1N | 1.1 | 11 | -14 | 0.8 | 0 | 18
COc1ccc(C2/C(=C(/O)c3ccccc3)C(=O)C(=O)N2CC(C)O)c(OC)c1 (centres undefined) | 0.8 | -5 | 18 | 1 | -11 | 1
